Results on 15 compounds are retold here after PubChem BioAssay.

A short description of test [1]: compound effects on lung adenocarcinoma cell viability – A549, calcein-AM fluorescence, 48 h, basal, profiling panel (AID 1162). Particulars: higher = more signal.
Test [2] is described as follows: compound effects on differentiated 3T3-L1 adipocyte viability – cell-based, 3T3-L1 adipocytes, calcein-AM fluorescence, 48 h, basal, profiling panel (AID 1163). Conditions: 3T3-L1 adipocytes viability, higher = more signal.
A short description of test [3]: compound effects on hepatocellular carcinoma cell viability – HepG2, calcein-AM fluorescence, 48 h, basal, profiling panel (AID 1164). Particulars: higher = more signal.
Test [4] is described as follows: compound effects on multiple myeloma cell viability – MM1S, calcein-AM fluorescence, 48 h, basal, profiling panel (AID 1165). Conditions: higher = more signal.
The nature of test [5]: calcein-AM signal in unstimulated myeloma cells – cell-based, calcein-AM fluorescence, 48 h, PK04 Diversity Set, profiling panel (AID 1166).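 Note: cells grown under basal conditions without added stimulus.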 Particulars: RPMI8226 myeloma viability, higher = more signal.
The nature of test [6]: JC-1 mitochondrial signal, unstimulated HepG2 cells – cell-based, JC-1 fluorescence, 24 h, 100 nL compound, profiling panel (AID 1167). Particulars: HepG2 mitochondrial potential, higher = more signal.
The nature of test [7]: JC-1 mitochondrial signal, unstimulated adipocytes – cell-based, JC-1 fluorescence, 3T3-L1 adipocytes, 24 h, 100 nL compound, profiling panel (AID 1168). Particulars: JC-1 mitochondrial fluorescence, higher = more signal, called active from +8 up or from −8 down.
Test [8] can be described thus: JC-1 mitochondrial signal, unstimulated myeloma cells – cell-based, JC-1 fluorescence, RPMI8226, 24 h, 100 nL compound, profiling panel (AID 1169). Particulars: JC-1 mitochondrial potential fluorescence, higher = more signal.
Test [9] can be described thus: JC-1 mitochondrial signal, unstimulated MM1S myeloma – cell-based, JC-1 fluorescence, 24 h, 100 nL compound, profiling panel (AID 1170). Conditions: MM1S mitochondrial potential, higher = more signal.
Test [10] is described as follows: resazurin metabolic signal in A549 cells – cell-based, resazurin fluorescence, 24 h, PK04 Diversity Set, profiling panel (AID 1171). Particulars: A549 viability, higher = more signal, called active from +8 up or from −8 down.

The source made the active and inactive calls.
Note: test concentration not given here.

With `CN1C(=O)C2C=CC(C(O)C#Cc3ccccc3)N(Nc3ccccc3)C2C1=O` (stereo not given), the z-score was -1.12 in [1]; -0.341 in [2]; -0.255 in [3]; -1.05 in [4]; -0.398 in test [5]; -1.36 in [6]. For the same compound, the z-score in test [7] is 0.39 (inactive); in [8], -1; in test [9] it was -1; in test [10] it was 0.699 (inactive).
`C=CCNC(=O)[C@H]1[C@@H]2C(=O)O[C@@H](c3ccccc3)[C@@H](c3ccccc3)N2[C@@H](c2ccc(O)cc2)[C@]12C(=O)N(C(=O)OCCOC)c1ccccc12`: the z-score in [1] is -0.335; in [2] it was 1.19; in test [3], -0.513; in test [4] it was -1.79; in [5], -1.66; in [6], -1.67. Also, the z-score is 0.0113 (inactive) in test [7], -1.01 in test [8], 0.338 in test [9] and -1.56 (inactive) in test [10].
In the case of `CC(CO)N1C(=O)[C@@H]2[C@H]3C(=O)OCC=C[C@H]3OC23C=CCN(C(C)(C)C)C(=O)[C@@H]13` (stereo not given in full), the z-score in test [1] is -0.0702; in test [2], -0.643; in [3], -0.711; in [4] it was 1.08; in test [5] it was 0.0608; in test [6], -0.936. Further, the z-score in test [7] was -0.172 (inactive); in test [8], 0.127; in test [9] it was 0.0965; in [10], -0.289 (inactive).
As for `C=C(C)c1cc2c(c(CCCCCC)n1)[Si](C(C)C)(C(C)C)OC2`, the z-score in [1] is -0.926; in test [2], -0.197; in test [3], -0.567; in test [4] it was 0.134; in test [5], 0.414; in test [6], -0.592. Further, the z-score in test [7] was -0.617 (inactive); in test [8], 0.56; in test [9], -0.369; in test [10], 0.867 (inactive).
Turning to `COC(=O)CCCCCCC(=O)Nc1ccc(NC(=O)CCCC[P+](c2ccccc2)(c2ccccc2)c2ccccc2)cc1`, the z-score is -0.0008 in test [1]; -0.297 in test [2]; 0.67 in test [3]; 0.134 in test [4]; -0.268 in [5]; 1.58 in [6]. For the same compound, the z-score in test [7] was 1.03 (inactive); in test [8] it was -0.176; in [9] it was -1.46; in [10] it was 1.1 (inactive).
As for `CC[C@H]1C2=C3C(CC[C@H]4C(OCc5ccc(F)cc5C(F)(F)F)OC[C@](C)([C@@H]34)N(C(=O)OC(C)(C)C)C2)C(COC)C1COC` (stereo not given in full), the z-score in [1] was -0.266; in [2], -0.851; in [3], 0.309; in test [4] it was 0.0661; in test [5] it was -0.307; in test [6], 1.38. The z-score in test [7] is -0.159 (inactive); in test [8], -0.182; in [9], -1.53; in test [10] it was -0.515 (inactive).
On to `CN(C)CCCNC(=O)[C@@H]1c2ccccc2C(=O)N(Cc2ccccc2Cl)[C@H]1c1ccc(CO)cc1`, for which the z-score is 0.904 in [1]; 0.841 in [2]; 0.112 in test [3]; -0.147 in [4]; -0.872 in test [5]; 1.5 in test [6]. Further, the z-score in [7] was 0.517 (inactive); in [8], 0.114; in [9], 0.599; in test [10] it was 0.508 (inactive).
As for `O=C(CS)NCCCCCNC(=O)[C@@H]1C[C@@H]2C(=O)N3CCC[C@H]3C(=O)N2[C@@H]1c1cccc(OCCO)c1`, the z-score is -0.174 in test [1]; 0.195 in test [2]; 0.451 in test [3]; -0.304 in test [4]; -0.799 in test [5]; 0.266 in test [6]. The z-score in [7] was 0.0369 (inactive); in test [8] it was -0.00798; in [9], 0.305; in test [10], -0.61 (inactive).
`CN1C(=O)C2C=CC(C(O)COCc3ccccc3)N(N(c3ccccc3)c3ccccc3)C2C1=O` (stereo not given): the z-score was 1.52 in test [1]; -1.5 in [2]; 0.688 in test [3]; -3.79 in test [4]; -3.67 in test [5]; 0.0589 in test [6]. The z-score in [7] is -1.12 (inactive); in test [8] it was -0.974; in test [9], -1.34; in test [10], 0.419 (inactive).
Take `COCCCNC(=O)[C@]1(CCS(=O)(=O)c2ccccc2)N=C(c2ccc(OCCCO)cc2)O[C@@H]1c1ccccc1N=[N+]=[N-]`: the z-score was 0.76 in test [1]; 0.108 in [2]; 0.683 in [3]; -1.41 in test [4]; -0.311 in test [5]; -0.0945 in [6]. Also, the z-score is -0.594 (inactive) in test [7], -0.986 in test [8], -0.754 in [9] and 0.265 (inactive) in [10].
`COCCCNC(=O)[C@@]1(Sc2ccc(C)cc2)CC(=O)N(C2CCCCC2)[C@@H]1c1ccc(CO)cc1`: the z-score in test [1] is -0.162; in test [2] it was 0.152; in [3], -0.574; in test [4] it was -1.59; in [5] it was -1.45; in test [6], -0.155. Further, the z-score was 1.07 (inactive) in test [7], 0.855 in [8], 0.2 in test [9] and 0.377 (inactive) in test [10].
For `COC(=O)c1c2oc(c1C(=O)OC)C(=O)N(C)Cc1cn(nn1)C[C@H](Cc1ccccc1)NC(=O)N[C@H](CO)CC2`, the z-score is -0.145 in test [1]; 0.129 in test [2]; -0.0951 in [3]; 0.273 in [4]; -0.743 in [5]; -0.649 in test [6]. Besides, the z-score is -0.164 (inactive) in [7], 0.256 in test [8], -0.31 in test [9] and -0.213 (inactive) in test [10].
For `C=C(C(=O)CC[C@@H](OC(C)=O)c1ccc(CO)o1)C(C)C`, the z-score in test [1] was -0.306; in [2], -0.317; in test [3] it was -0.261; in test [4] it was -1.39; in test [5], -0.812; in [6], -1.5. For the same compound, the z-score in test [7] is 0.241 (inactive); in test [8], 0.544; in test [9] it was -0.591; in [10], 0.246 (inactive).
As for `CC(=O)NCCCC[C@@H]1NC(=O)[C@@H]2C[C@H](C(=O)NCCCC[N+](C)(C)C)[C@H](c3ccc(O)cc3)N2C1=O`, the z-score in [1] is -0.431; in [2], 0.994; in test [3] it was -1.29; in test [4], -0.606; in [5] it was 0.274; in test [6], -1.42. The z-score in test [7] was -0.152 (inactive); in test [8] it was -0.547; in [9], -0.0697; in test [10] it was -1.04 (inactive).
Regarding `COCCOC(=O)N1C(=O)[C@@]2(c3cc(C#CCCO)ccc31)[C@H](C(=O)Nc1nc3ccccc3s1)[C@H]1C(=O)O[C@H](c3ccccc3)[C@H](c3ccccc3)N1[C@@H]2c1ccccc1OCCO`, the z-score was -0.216 in test [1]; 0.121 in test [2]; -1.1 in test [3]; -0.965 in [4]; -0.333 in [5]; -3.13 in test [6]. The z-score in [7] is -0.372 (inactive); in [8], -0.183; in test [9], -0.744; in test [10] it was 0.513 (inactive).
